# Reference: PubChem BioAssay AID1445 (SRMLSC, 2008)
# The whole screen tested about 220,000 compounds, of which about 910 (0.41%) were called active.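 Rule for the calls: active = primary inhibition above the hit cutoff, then over 50% inhibition at one or more dose response concentrations (cut at about 23% in these data, passing the limit was not always enough); inconclusive = conflicting primary data, or primary hits not chosen for dose response; inactive = low primary inhibition, or under 50% at every dose.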 The entries come from a sample that favours actives as a whole. Measured potencies and affinities stand elsewhere.
# Molecular target: Aminopeptidase N (Plasmodium falciparum (isolate 3D7)) (UniProt O96935)
# Experiment: malaria alanyl aminopeptidase activity blockers – biochemical, fluorogenic H-Leu-NHMec substrate, 1536-well (AID 1445);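 note: plate controls were DMSO full reaction for no effect and no enzyme background for full effect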
# Conditions: recombinant M1AAP, H-Leu-NHMec fluorogenic kinetic assay; at 30 µM, stronger effect = higher value unless noted
# Chain of Aminopeptidase N (Plasmodium falciparum (isolate 3D7)) (O96935 whole entry, looked up): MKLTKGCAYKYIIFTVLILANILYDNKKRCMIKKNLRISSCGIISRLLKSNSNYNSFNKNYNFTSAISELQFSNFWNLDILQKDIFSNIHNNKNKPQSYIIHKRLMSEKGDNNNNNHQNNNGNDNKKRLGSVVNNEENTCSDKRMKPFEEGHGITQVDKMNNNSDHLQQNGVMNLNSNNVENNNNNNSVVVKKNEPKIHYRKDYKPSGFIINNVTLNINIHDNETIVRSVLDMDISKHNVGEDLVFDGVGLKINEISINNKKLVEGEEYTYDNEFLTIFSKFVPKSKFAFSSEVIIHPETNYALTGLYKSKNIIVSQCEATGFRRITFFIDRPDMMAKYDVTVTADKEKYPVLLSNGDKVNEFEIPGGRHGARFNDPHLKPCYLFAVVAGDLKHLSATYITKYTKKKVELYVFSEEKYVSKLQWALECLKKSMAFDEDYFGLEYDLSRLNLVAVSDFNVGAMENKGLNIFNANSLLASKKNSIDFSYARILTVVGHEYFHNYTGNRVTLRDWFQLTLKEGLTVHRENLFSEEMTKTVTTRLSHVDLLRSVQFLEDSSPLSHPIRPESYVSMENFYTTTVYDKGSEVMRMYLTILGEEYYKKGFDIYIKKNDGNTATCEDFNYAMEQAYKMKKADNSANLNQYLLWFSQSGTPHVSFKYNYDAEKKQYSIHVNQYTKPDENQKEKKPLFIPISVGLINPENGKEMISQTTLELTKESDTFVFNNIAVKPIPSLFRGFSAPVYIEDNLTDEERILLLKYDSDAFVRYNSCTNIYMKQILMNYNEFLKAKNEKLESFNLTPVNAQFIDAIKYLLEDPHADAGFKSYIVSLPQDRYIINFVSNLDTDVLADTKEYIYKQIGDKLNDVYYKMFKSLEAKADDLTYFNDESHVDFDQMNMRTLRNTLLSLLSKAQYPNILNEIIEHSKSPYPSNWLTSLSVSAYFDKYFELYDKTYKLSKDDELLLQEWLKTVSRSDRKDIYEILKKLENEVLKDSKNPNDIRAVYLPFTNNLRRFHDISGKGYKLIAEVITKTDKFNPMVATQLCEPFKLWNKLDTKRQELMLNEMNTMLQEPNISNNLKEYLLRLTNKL
row,Structure (SMILES),inhibition
1,COC(=O)c1ccc(COc2ccc(/C=N/Nc3cccc(C(=O)O)c3)cc2)cc1,5.29% (inactive)
2,O=C(Nc1cccc(F)c1)c1cc(S(=O)(=O)N2CCOCC2)cs1,9% (inactive)
3,Cc1cccc(-n2cc(CNCCc3nc(C)cc(C)n3)c(-c3cccc(F)c3)n2)c1,0.33% (inactive)
4,O=[N+]([O-])c1ccc(-c2ccc(/C=N/c3c(-c4ccco4)nc4ccccn34)o2)c(Cl)c1,8.98% (inactive)
5,O=C(O)c1cc(-c2ccco2)nc2ccccc12,5.44% (inactive)
6,Cc1[nH]n(-c2ccccc2)c(=O)c1-c1ccc(Cl)cc1,17.9% (inactive)
7,Cc1ccc(N2CC(C(=O)Nc3cccc(F)c3)CC2=O)cc1 (stereo unspecified),2.83% (inactive)
8,O=C(CCCc1nc2ccccc2s1)NNC(=O)CCN1CCN(Cc2ccccc2)CC1,2.9% (inactive)
9,NC1=C(c2ccc(F)cc2)C(=O)CS1,-0.25% (inactive)
10,COc1ccc(Oc2cc(C)c3cccc(C)c3n2)cc1,-2.89% (inactive)
11,O=C(Nc1cc(C(F)(F)F)ccc1Cl)C(Sc1nnc(-c2cccs2)o1)c1ccccc1 (stereo unspecified),-4.08% (inactive)
12,CCOC(=O)c1c(NC(=O)C2CCCO2)sc(C)c1C (stereo unspecified),2.42% (inactive)
13,O=c1[nH]c2ccc(Cl)cc2c(-c2ccccc2)c1SC(=S)N1CCOCC1,44% (inactive)
14,O=C(NCc1ccco1)c1nn2c(C(F)(F)F)cc(-c3cccs3)nc2c1Br,15.8% (inactive)
15,OCCC1CN(Cc2nc(-c3ccccc3)cs2)CCN1CCc1ccccc1 (stereo unspecified),7.68% (inactive)
16,N/C(=N\OC(=O)CCCOc1ccccc1)c1ccncc1,2.2% (inactive)
17,CC1=C(C(=O)c2ccccc2)C(c2ccc(OC(F)F)cc2)NC(=S)N1 (stereo unspecified),3.11% (inactive)
18,CCOCCCNC(=O)CCC(=O)NNc1nc2ccccc2c2nc(C)nn12,1.55% (inactive)
19,CCSC1=NSC2=NC(=O)/C(=C\c3coc4ccccc4c3=O)C(=N)N12,19.9% (inactive)
20,CC(=O)Nc1ccc(-c2ccccc2)s1,25.4% (active)
21,C/C=C\C(=O)Nc1cccc(C2=NOC3(C2)C[C@@H](C(N)=O)N(C(=O)c2ccccc2)C3)c1 (stereo partly specified),7.63% (inactive)
22,COc1cccc(C(=O)Nn2c(C)nnc2-n2nc(C)cc2C)c1,8.95% (inactive)
23,O=C(O)c1cccc(CSc2n[nH]c(-c3ccc(Cl)cc3Cl)n2)c1,7.08% (inactive)
24,N#CC1=C(N)C2=CCCC[C@H]2[C@H](c2ccc(Br)cc2)C1(C#N)C#N,1.37% (inactive)

row,Structure (SMILES),inhibition
1,CC1=NN(c2nc(-c3ccc(C)cc3)cs2)C(=O)C1N=Nc1cccc(O)c1 (stereo unspecified),6.79% (inactive)
2,CC(C)(CC(=O)O)Cc1nc(-c2ccc(Cl)cc2)no1,-3.52% (inactive)
3,C/C(=N\NC(=O)c1ccc(Br)cc1)C1C(=O)c2ccccc2C1=O,39.9% (inactive)
4,O=C(NNC(=O)c1ccccc1O)c1ccco1,5.04% (inactive)
5,Cc1ccc(NC(NC(=O)c2ccccc2[N+](=O)[O-])C(Cl)(Cl)Cl)cc1 (stereo unspecified),7.36% (inactive)
6,CCOC(=O)c1ccccc1NC(=O)Cn1c(-c2nonc2N)nc2ccccc21,-0.93% (inactive)
7,CN(C)c1ccc(NC(=O)CSc2nc(N)c(C(=O)Nc3ccc(N(C)C)cc3)s2)cc1,-0.46% (inactive)
8,Cc1nnc2n1NC(c1ccc(Cl)cc1)C(C(=O)N(C)C1CCCCC1)S2 (stereo unspecified),14.7% (inactive)
9,COc1ccc(NC(=O)Cn2nnc(C(=O)NCCc3ccc(OC)c(OC)c3)c2N)c(OC)c1,0.32% (inactive)
10,O=C(O)CCC(=O)N1N=C(c2ccc(Br)cc2)CC1c1cccs1 (stereo unspecified),7.55% (inactive)
11,COc1ccc(C(=O)c2c(C)oc3ccc(O)c(CN4CCOCC4)c23)cc1,1.06% (inactive)
12,c1ccc(C2=Nn3c(nnc3-c3ccco3)SC2)cc1,7.07% (inactive)
13,CCOc1ccc(/C=C2\SC(=S)N(C(C(=O)O)c3ccccc3)C2=O)cc1OC (stereo unspecified),14.7% (inactive)
14,c1cncc(Cc2cc3ccccc3[nH]2)c1,4.4% (inactive)
15,O=C(NCc1ccc2c(c1)OCO2)C1CC(=O)N(CCc2ccccc2)C1 (stereo unspecified),0.19% (inactive)
16,Cc1nc2c(c(=O)c3ccccc3n2C)c(=O)n1C1CCCCCC1,-1.82% (inactive)
17,Cc1nnc2sc(-c3ccccn3)nn12,-1.47% (inactive)
18,COc1nnc(-c2ccc(N3CCOCC3)c(NC(C)=O)c2)c2ccccc12,4.98% (inactive)
19,O=C(NC(NC(=S)Nc1ccc(Cl)c(Cl)c1)C(Cl)(Cl)Cl)c1ccco1 (stereo unspecified),9.33% (inactive)
20,CC(C)CC1C(C#N)=C(N)Oc2n[nH]c(-c3cccs3)c21 (stereo unspecified),-0.26% (inactive)
21,CC(C)(C)c1ccc(C(=O)/C=C2\NC(=O)CS2)cc1,7.72% (inactive)
22,Cn1c(=O)cc(SCC(=O)N2CCCC2)c2ccccc21,7.32% (inactive)
23,COc1ccc(-c2[nH]c(-c3cccc(OC)c3)nc2SCC(=O)NCc2ccco2)cc1,25.2% (active)
24,COc1cc2c(cc1OC)-c1cc(Nc3ccccc3)nc(=O)n1CC2,11.4% (inactive)

row,Structure (SMILES),inhibition
1,CCO/C=C1\C(=O)N(c2ccccc2)C(=O)c2ccccc21,-1.51% (inactive)
2,Cc1nc(SCc2ccccc2C)n[nH]1,-7.66% (inactive)
3,O=C(CS)Nc1ccc2ccccc2c1,6.21% (inactive)
4,O=C(CSc1nnnn1-c1cccc2ccccc12)NC(C(=O)O)(c1ccccc1)c1ccccc1,23.1% (inactive)
5,CCC1CCCCN1C(=S)NC(=O)c1ccc([N+](=O)[O-])cc1 (stereo unspecified),5.65% (inactive)
6,O=C(/C=C\Nc1ccc2c(c1)OCO2)c1ccc(Cl)s1,3.02% (inactive)
7,O=S(=O)(Cc1ccccc1)Nc1ccc(Br)cn1,1.35% (inactive)
8,O=C(Nc1nc(-c2cc3ccccc3oc2=O)cs1)c1ccco1,13.4% (inactive)
9,CC(C)Cn1c(SCC(=O)N2CCN(C(=O)c3ccco3)CC2)nc2ccccc2c1=O,7.56% (inactive)
10,O=C(NCc1ccncc1)C1CCN(S(=O)(=O)Cc2ccccc2)CC1,22.4% (inactive)
11,COc1cc(/C=C(\C#N)c2nc3ccccc3[nH]2)ccc1OC(=O)c1ccco1,7.39% (inactive)
12,O=C(/C=C/c1ccc(-c2ccccc2)o1)c1ccccc1,4.34% (inactive)
13,CCCCCCC(=O)N(O)C1CC(=O)N(c2ccc(C)cc2)C1=O (stereo unspecified),35.5% (inactive)
14,CC(=O)CSc1nc(-c2cccs2)c(C#N)c(=O)[nH]1,7.78% (inactive)
15,O=C(Nc1ccc2nc(-c3ccccn3)[nH]c2c1)C1CCCCC1,-0.77% (inactive)
16,Nc1ccc(-c2nc3cc(N)ccc3s2)cc1,13% (inactive)
17,CCN(CC)CCSc1nc2ccc(OC)cc2[nH]1,1.77% (inactive)
18,Cc1cc(C(=O)COC(=O)C2=NNC(=O)CC2)c(C)n1CCc1ccccc1,5.78% (inactive)
19,COc1ccc(NC(=O)CSc2nnc(Cc3cccn3C)n2-c2ccc(F)cc2)cc1,23.8% (active)
20,CC1(C)Oc2ccc3ccc(=O)oc3c2-c2cn[nH]c21,26.5% (active)
21,COc1ccc(S(=O)(=O)n2nc(OC(=O)c3cccs3)cc2NC(=O)c2cccs2)cc1,3.59% (inactive)
22,C=CCn1c(COc2ccccc2)nnc1SCC(=O)O,0.9% (inactive)
23,NS(=O)(=O)c1ccc(CCNC(=O)c2ccc(Cn3c(=O)[nH]c4ccccc4c3=O)cc2)cc1,4.04% (inactive)
24,CCC(c1nnnn1Cc1ccco1)N1CCC(C(N)=O)CC1 (stereo unspecified),10.1% (inactive)

row,Structure (SMILES),inhibition
1,CC(C)C(C)NC(=O)CSc1nc2scc(-c3ccco3)c2c(=O)n1-c1ccccc1 (stereo unspecified),4.78% (inactive)
2,COc1ccc(OCCC(=O)OCC(=O)Nc2cccc(Br)c2)cc1,2.82% (inactive)
3,CCC(=O)NCc1cc(-c2nn(C)c(=O)c3ccccc23)ccc1C,3.73% (inactive)
4,CCN(CC)CC(=O)Nc1cccc2c1C(=O)c1ccccc1C2=O,5.73% (inactive)
5,O=C1NCCCC1C(=O)N/N=C/c1ccccc1O (stereo unspecified),9.72% (inactive)
6,Cc1nc2ccccc2c(=O)n1NC(=O)C1CCCCC1,0.92% (inactive)
7,Cc1ccc(C(=O)N2CCN(c3ccc(NC(=O)c4cccnc4)cc3)CC2)cc1,25.7% (active)
8,O=C(O)CCc1ccc(-c2ccccc2)n1NC(=O)c1ccco1,3.09% (inactive)
9,O=C1NCCCc2nonc21,0.35% (inactive)
10,Cc1ccc(N2CC(C(=O)Nc3cccnc3)CC2=O)cc1 (stereo unspecified),-4.99% (inactive)
11,O=C(Nc1nc2ccccc2[nH]1)C1CC(=O)N(c2ccc3c(c2)OCCO3)C1 (stereo unspecified),-0.34% (inactive)
12,O=C(NCc1ccccc1)C1CCN(C(=O)NCc2ccccc2)CC1,17.5% (inactive)
13,C/C(=N/NC(=O)CCc1c(C)n[nH]c1C)c1cccc([N+](=O)[O-])c1,0.36% (inactive)
14,COC(=O)N/N=C(\C)c1ccc(-n2ccnc2)cc1,-0.5% (inactive)
15,C=CCNC(=O)/C(C#N)=C\c1cc(Cl)c(O)c(OCC)c1,1.82% (inactive)
16,CC1=C(C(=O)N2CCN(c3cc(C)ccc3C)CC2)C2(CCC(C)CC2)OC1=O (stereo unspecified),0.75% (inactive)
17,CCCCc1nc(NCCN)c(C#N)c2c1CSC(C)(C)C2,2.56% (inactive)
18,Cc1ccccc1C(=O)N1CCN(c2ccc(NC(=O)c3cccnc3)cc2)CC1,1.42% (inactive)
19,CC(=O)Nc1ccc(S(=O)(=O)N2CCN(CC(O)COc3ccc4ccccc4c3)CC2)cc1 (stereo unspecified),8.01% (inactive)
20,O=C(O)C(Cc1ccccc1)N1C(=O)/C(=C/c2ccccc2)SC1=S (stereo unspecified),18.4% (inactive)
21,Cc1cc(/C=C2/C(=N)N3C(=NC2=O)SN=C3S(C)(=O)=O)c(C)n1-c1ccc(F)cc1,14.2% (inactive)
22,CCC(=O)N/C(N)=N/c1nc(C)c2cc(C)c(C)cc2n1,7.6% (inactive)
23,Cc1cc(NC(=O)CSc2nc3ccsc3c(=O)n2CCCCC(=O)O)no1,7.32% (inactive)
24,C=CCOc1ccc(/C=C2\SC(=S)N(N3CCOCC3)C2=O)cc1,-2.77% (inactive)
